Test in all cases: NCI-60 one-dose screen, 48 h (100 = growth as untreated, 0 = no growth, -100 = all killed)
What all share (details): 10 µM unless noted

Test [1] relates to HCT-15 colon.
Test [2] has as its system HT29 colon.
The test system of test [3] is SNB-75 CNS.
For test [4], the system named is SNB-19 CNS.
The test system of test [5] is U251 CNS.
Test [6] concerns PC-3 prostate.
The subject of test [7] is SK-MEL-5 melanoma.
Test [8] relates to UACC-62 melanoma.
Test [9] deals with LOX IMVI melanoma.
In test [10] the test system is SK-MEL-28 melanoma.
The test system of test [11] is SK-MEL-2 melanoma.
Test [12] has as its system EKVX NSCLC.
Test [13] has as its system SN12C renal.
Test [14] relates to UO-31 renal.
The subject of test [15] is TK-10 renal.
Test [16] has as its system ACHN renal.
In test [17] the test system is CAKI-1 renal.
Test [18] deals with A498 renal.
The subject of test [19] is CCRF-CEM leukemia.
For test [20], the system named is MOLT-4 leukemia.

The panel holds about 83,000 compounds, 20% with a hit somewhere; the sample as a whole holds those more often.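 Method: cells in 96-well plates; compound added at one concentration; 48 h incubation; percent growth measured; values under 10 scored active.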 Values without a mark were called inactive. The source made the active and inactive calls.

For `CN1CCOCCN(C)Cc2ccc3ccc(cc3c2)CN(C)CCOCCN(C)Cc2ccc3ccc(cc3c2)C1`, the growth is 73.2% in test [1]; 7.33% (active) in test [2]; 78.3% in test [3]; 86.5% in [4]; 80.7% in test [5]; 55.5% in [6]. The growth was 99.4% in [7]; 104% in [8]; 93.8% in test [9]; 105% in test [10]; 114% in test [11]; 106% in test [12]. The growth in [13] was 92.6%; in test [14] it was 80.8%; in test [15], 97.4%; in test [16] it was 98.5%; in test [17] it was 77.7%; in [18], 79.1%. Besides, the results for the growth in [19] and in [20] were 56.3% and 74%, respectively.
For `Cc1ccc2cnc(N)c(C#Cc3cc(C(=O)Nc4ccc(CN5CCN(C)CC5)c(C(F)(F)F)c4)cnc3C)c2c1`, the growth was -40.5% (active) in test [1]; -62.7% (active) in [2]; -17.1% (active) in test [3]; 17.4% in test [4]; -80.7% (active) in [5]; -86.9% (active) in test [6]. Moreover, the growth in [7] is 26.8%; in test [8], 7.26% (active); in [9] it was -71% (active); in test [10], -84.9% (active); in [11], 6.23% (active); in [12], 12.6%. In addition, the growth is 2.6% (active) in [13]; -82% (active) in test [14]; 39.7% in test [15]; -100% (active) in [16]; -35.7% (active) in test [17]; -75.9% (active) in test [18]. The results for the growth in [19] and in test [20] were -34.8% (active) and -5.68% (active), respectively.
With `O=S(=O)(Nc1ccc2ccccc2c1)c1ccc(-c2cnc(C3CC3)o2)cc1`, the growth in test [1] is 31.5%; in [2] it was 14.8%; in [3], -1.76% (active); in test [4], 35.8%; in test [5] it was 23.6%; in [6] it was 23.4%. Besides, the growth in test [7] was 28.2%; in test [8], 32.1%; in [9], 56.9%; in test [10] it was 64.9%; in test [11], 40.2%; in [12], 41.9%. For the same compound, the growth was 44.9% in test [13]; 42.5% in [14]; 61.9% in [15]; 36.2% in test [16]; 28.9% in test [17]; 3.93% (active) in test [18]. Further, the figures for the growth in test [19] and in [20] were 10.7% and 20.2%, respectively.
Take `Cc1ccc(-c2csc(NC(=O)CSc3nc(N)cc(N)n3)n2)cc1`: the growth in [1] was 75.2%; in test [2], 87.8%; in test [3], 81.1%; in [4], 64.2%; in test [5], 78.1%; in test [6], 70.5%. Also, the growth in test [7] is 2.45% (active); in test [8] it was 55.1%; in test [9], 60.2%; in [10], 88.7%; in test [11], 51.6%; in [12], 46.4%. The growth in test [13] was 82.9%; in [14] it was 64.1%; in [15], 78.9%; in test [16] it was 65.8%; in test [17] it was 79%; in [18], 66.3%. Besides, the figures for the growth in test [19] and in [20] were 50% and 44.4%, respectively.
For `Cc1cc(=O)n(C(=S)Nc2ccc(Cl)cc2)c2cc(O)ccc12`, the growth is 105% in test [1]; 104% in [2]; 86.1% in test [3]; 102% in [4]; 101% in test [5]; 95.6% in test [6]. The growth in test [7] is 95.3%; in test [8] it was 100%; in [9], 99.3%; in test [10], 114%; in test [11], 104%; in test [12], 94.7%. For the same compound, the growth in test [13] was 105%; in [14], 72.2%; in test [15], 116%; in test [16], 100%; in test [17], 85.1%; in test [18], 122%. In addition, the growth in test [19] was 110%; in test [20] it was 102%.
Regarding `O=C(O)c1cn(C2CC2)c2cc(N3CCN(C(=O)N4CCOCC4)CC3)c(F)cc2c1=O`, the growth in test [1] is 103%; in test [2], 102%; in test [3] it was 98.1%; in test [4], 105%; in test [5], 103%; in test [6] it was 91.9%. Further, the growth was 99.4% in test [7]; 97.3% in test [8]; 87.1% in [9]; 104% in test [10]; 103% in test [11]; 101% in test [12]. The growth is 101% in test [13]; 79.6% in test [14]; 93.2% in test [15]; 100% in test [16]; 96.5% in test [17]; 117% in test [18]. The growth is 108% in test [19] and 117% in test [20].
Regarding `CCN1C2CCC1/C(=C\c1ccccc1)C(=O)/C2=C/c1ccccc1`, the growth in test [1] was 38.5%; in [2], 42.3%; in test [3], 50.6%; in [4] it was 65.5%; in test [5], 24.5%; in [6], 47.7%. For the same compound, the growth in test [7] was 56.6%; in test [8] it was 40.1%; in [9], 25.2%; in test [10], 77.1%; in test [11], 54.9%; in test [12] it was 71.4%. Moreover, the growth in [13] was 55.4%; in test [14], 61.1%; in test [15] it was 84.6%; in test [16] it was 57.7%; in test [17], 81.8%; in test [18], 66.1%. The growth in test [19] was 28.1%; in [20], 31%.

For the origin of these results see PubChem BioAssay (NCI).
